Rows were chosen to be rich in hits. Some 19% of all compounds tested hit in one or more screens of this group.
DT40 TDP1 CPT – growth inhibition of DT40 Tdp1-/-;hTDP1 cells with camptothecin (screen for TDP1 inhibitors); chicken DT40 Tdp1-/-;hTDP1 cells + 20 nM CPT, ATP luminescence, 48 h; Potency, µM (titrated, usually from 46.2 µM), for inactives: top-dose activity change, negative = growth inhibition, usual class: inhibitors; hit rate 12% among 420,000; further: potency means the concentration at half of the fitted maximal effect; nearly all actives have a fitted effect of over 55% in size
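Chicken DT40 Tdp1-/- cells stably complemented with human TDP1 were seeded at 400 cells/well in medium containing 20 nM camptothecin, exposed to pin-transferred compounds, and grown at 37 °C for at least 48 hr. Viability was read as ATP luminescence.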
HT1080 IDH1KD tx – toxicity to HT-1080 IDH1 knockdown cells (counter line); HT-1080 IDH1 knockdown viability, ATP luminescence, 48 h; Potency, µM (series often up to 46.1 µM), inactives show at the top dose activity, negative = toxicity, most hits filed as cytotoxic; hit rate 2% among 360,000; AID 686971;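 further: potency means the concentration at half of the fitted maximal effect; 0% = DMSO wells and -100% = cell-free medium wells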
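In this qHTS, HT-1080 cells depleted of IDH1 are exposed for 48 h at 37 °C to compound titrations. Toxicity is scored from CellTiter-Glo luminescence, with DMSO as full viability and medium alone as none.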
HT1080NT lethal – kills 2HG-producing HT-1080-NT fibrosarcoma cells; Potency, µM (highest dose often 46.1 µM), for inactives: at the highest dose activity, negative = less viability, usual class: cytotoxic; hit rate 1.6% among 360,000; HT-1080-NT fibrosarcoma viability, CellTiter-Glo ATP luminescence, 48 h;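 further: NT is the 2HG producing partner of a matched IDH1 knockdown line; potency means the concentration at half of the fitted maximal effect; 0% = DMSO-treated cells and -100% = media-only wells without cells; nearly all actives have a fitted effect of over 55% in size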
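Fibrosarcoma NT cells, 750 per well in 5% FBS RPMI, were exposed to compound for 48 hours. Viability: CellTiter-Glo luminescence.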
IL1B secr inh – blocks inflammasome-driven IL-1 beta release; THP-1 LPS/ATP IL-1B secretion, AlphaLISA, 16 h; active compounds read low; activity change, % at 57.5 µM; hit rate 4.7% among 360,000; AID 743279; in the data active means activity change below about -50%; inconclusive means mostly about -30% to -49%
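THP-1 cells pretreated 1 hr with compounds (up to 57.5 uM final), then stimulated with LPS (250 ng/mL final) plus ATP (1.25 mM final); secreted IL-1B measured by AlphaLISA after 16 hr, decreased signal indicating inhibition.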
TDP1 cell noCPT – qHTS for Inhibitors of human tyrosyl-DNA phosphodiesterase 1 (TDP1): qHTS in cells in absence of CPT; hit rate 15% among 420,000; DT40 Tdp1-/- hTDP1 cells, no CPT, ATP luminescence, 48 h; AID 686978, 2013; Potency, µM (doses to about 46.2 µM), for inactives: top-dose activity change, negative = growth inhibition, hits mostly inhibitors; further: potency means the concentration at half of the fitted maximal effect; nearly all actives have a fitted effect of over 55% in size
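DT40 Tdp1-/-;hTDP1 cells, no CPT (DMSO vehicle only), 400 cells/well; compounds pin-transferred; ≥48 hr, 37 °C; CellTiter-Glo 30 min RT dark, luminescence read.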
* marks the source's active call; other numbers are inactive results. Unless noted, the call rests on the fitted dose curve; in most records, active means well fitted curve in the direction sought with a large enough effect; inconclusive means small, poorly fitted or top-dose-only effect, or another doubt; inactive means no such curve, though single readings can be large; an effect the other way counts as inactive or inconclusive. Unless noted, on the % scale 0 is the no-effect control and ±100 the full control effect.

For Cc1ccccc1CN1CCc2cc([N+](=O)[O-])ccc21 the results were DT40 TDP1 CPT inconclusive, HT1080 IDH1KD tx -13.3%, HT1080NT lethal -1.7%, IL1B secr inh -12.7 and TDP1 cell noCPT 18.4µM*.
`Cc1[nH]c(C)c(S(=O)(=O)Nc2cccc(Cl)c2C)c1C(=O)N1CCCC1` gave DT40 TDP1 CPT -26.8%, HT1080 IDH1KD tx -5.0%, HT1080NT lethal -8.3%, IL1B secr inh 0.0 and TDP1 cell noCPT -8.8%.
Cc1cc(C)cc(Nc2cc(C)nc3nc(-c4ccco4)nn23)c1 was read as DT40 TDP1 CPT 16.4µM* and TDP1 cell noCPT 9.2µM*.
Screening COc1ccc(/C=N/NC(=O)c2cccnc2)cc1CSc1ccccn1 returned DT40 TDP1 CPT 6.51µM*, HT1080 IDH1KD tx 11.6µM*, HT1080NT lethal 23.1µM*, IL1B secr inh 60.4 and TDP1 cell noCPT 6.51µM*.
Screening CC(=O)c1ccc(N2C(=O)CC(N3CCN(S(=O)(=O)c4cc(C)ccc4C)CC3)C2=O)cc1 (stereo unspecified) returned DT40 TDP1 CPT 7.1%, HT1080 IDH1KD tx 12.0%, HT1080NT lethal 9.8%, IL1B secr inh 15.6 and TDP1 cell noCPT -0.7%.
For COc1ccc(-c2nc(CN3CCN(c4cc(C)nc(C)c4)CC3)c(C)o2)c2ccccc12 the results were DT40 TDP1 CPT -104.4%, HT1080 IDH1KD tx 14.6µM*, HT1080NT lethal 13µM*, IL1B secr inh -105.3* and TDP1 cell noCPT inconclusive.
`CCC(=O)Nc1ccc(N/C(N)=N/c2nc(C)cc(C)n2)cc1` gave DT40 TDP1 CPT 13µM*, HT1080 IDH1KD tx -1.8%, HT1080NT lethal -5.3%, IL1B secr inh inconclusive and TDP1 cell noCPT 14.6µM*.
`O=C(Nc1cccn(Cc2c(Cl)cccc2Cl)c1=O)c1ccc(Cl)cc1Cl` gave DT40 TDP1 CPT inconclusive, HT1080 IDH1KD tx inconclusive, HT1080NT lethal inconclusive, IL1B secr inh -58.6* and TDP1 cell noCPT inconclusive.
For CCN1C/C(=C\c2cccc([N+](=O)[O-])c2)C(=O)/C(=C/c2cccc([N+](=O)[O-])c2)C1 the results were DT40 TDP1 CPT 0.651µM*, HT1080 IDH1KD tx 2.31µM*, HT1080NT lethal 4.11µM*, IL1B secr inh -103.7* and TDP1 cell noCPT 0.92µM*.
O=C(NN=Cc1ccc(OC(F)F)cc1)c1ccc(NS(=O)(=O)c2cccs2)cc1 was read as DT40 TDP1 CPT inconclusive, HT1080 IDH1KD tx -2.3%, HT1080NT lethal -1.0%, IL1B secr inh inconclusive and TDP1 cell noCPT inconclusive.
`CCOc1ccccc1CNC(=O)Cn1c(-c2ccccc2)cc(C(C)=O)c1C` gave DT40 TDP1 CPT 13µM* and TDP1 cell noCPT inconclusive.
`COc1ccc(S(=O)(=O)N2CCOCC2)cc1NC(=O)C1CCCN1C(=O)c1cccs1` (stereo unspecified) gave DT40 TDP1 CPT 0.259µM*, HT1080 IDH1KD tx -2.1%, HT1080NT lethal -1.1%, IL1B secr inh -19.1 and TDP1 cell noCPT inconclusive.
CCCCNC(=S)N/N=C1\C(=O)c2cccc3cccc1c23 was read as DT40 TDP1 CPT inconclusive, HT1080 IDH1KD tx 9.3%, HT1080NT lethal 9.4%, IL1B secr inh -8.6 and TDP1 cell noCPT 25.9µM*.
For O=C1N(CCCl)c2ccc(Br)cc2C12OCCO2 the results were DT40 TDP1 CPT -6.9%, HT1080 IDH1KD tx -12.6%, HT1080NT lethal -0.2%, IL1B secr inh 3.5 and TDP1 cell noCPT -18.3%.
For CNC(=O)[C@@H]1C[C@H](Sc2nc3ccccc3[nH]2)CN1Cc1cccc(C(F)(F)F)c1 the results were DT40 TDP1 CPT -24.1% and TDP1 cell noCPT -20.6%.
`Cc1cc(C)c(C(=O)N(C)CC2CCCN(CCc3ccccc3F)C2)o1` (stereo unspecified) gave DT40 TDP1 CPT -5.8%, HT1080 IDH1KD tx -1.3%, HT1080NT lethal 1.6%, IL1B secr inh -14.2 and TDP1 cell noCPT -28.1%.
`COC(=O)c1n[nH]n(-c2ccccc2)c1=O` gave DT40 TDP1 CPT 2.2% and TDP1 cell noCPT -18.1%.
Screening CCCCCCCCCCCCCCCCC(C(=O)O)C(O)(CC(=O)O)C(=O)O (stereo unspecified) returned DT40 TDP1 CPT 17.2% and TDP1 cell noCPT -9.4%.
Screening CC(C)C1NC2(C(=O)c3ccccc3C2=O)C2C(=O)N(c3ccc(F)cc3)C(=O)C12 (stereo unspecified) returned DT40 TDP1 CPT 25.9µM*, HT1080 IDH1KD tx -3.9%, HT1080NT lethal -3.8%, IL1B secr inh 7.0 and TDP1 cell noCPT 25.9µM*.
`CCOC(=O)c1c(C)[nH]c(C)c1C(=O)CSc1nc2ccccc2c(=O)n1-c1ccc(C)cc1` gave DT40 TDP1 CPT 8.5%, HT1080 IDH1KD tx 3.4%, HT1080NT lethal 5.5%, IL1B secr inh -2.2 and TDP1 cell noCPT 10.1%.
`Cc1cc(=O)[nH]c(N/N=C/c2c(F)c(F)c(F)c(F)c2F)n1` gave DT40 TDP1 CPT -14.7%, HT1080 IDH1KD tx 10.1%, HT1080NT lethal 1.6%, IL1B secr inh -92.0* and TDP1 cell noCPT 9.9%.
For O=C(OC1CC2CC1[C@H]1CCCCN1C2=O)N1CCN(S(=O)(=O)c2ccccc2)CC1 (stereo partly specified) the results were DT40 TDP1 CPT -23.6%, HT1080 IDH1KD tx 7.0%, HT1080NT lethal 17.7%, IL1B secr inh 36.0 and TDP1 cell noCPT inconclusive.
For O=C1CN(C(=O)c2ccccc2F)C(c2ccccc2)c2cc(Cl)ccc2N1 (stereo unspecified) the results were DT40 TDP1 CPT -23.2%, HT1080 IDH1KD tx 2.2%, HT1080NT lethal -1.7%, IL1B secr inh 0.9 and TDP1 cell noCPT -28.1%.
`C=CCN(C(=O)CCC(=O)O)C1CC(=O)N(c2ccc(OCCC)cc2)C1=O` (stereo unspecified) gave DT40 TDP1 CPT 23.1µM*, HT1080 IDH1KD tx 16.9%, HT1080NT lethal 14.4%, IL1B secr inh 5.3 and TDP1 cell noCPT 25.9µM*.
Nc1nnc(SCCCC(=O)c2ccc(F)cc2)s1 was read as DT40 TDP1 CPT inconclusive, HT1080 IDH1KD tx -1.3%, HT1080NT lethal 4.2%, IL1B secr inh 32.9 and TDP1 cell noCPT inconclusive.
Screening COc1ccc(S(=O)(=O)Nc2cccc3c2O[C@H](CN(C)Cc2ccc(Oc4ccccc4)cc2)[C@@H](C)CN([C@H](C)CO)C3=O)cc1 returned DT40 TDP1 CPT 16.4µM*, HT1080 IDH1KD tx -24.9%, HT1080NT lethal -11.0%, IL1B secr inh -29.2 and TDP1 cell noCPT 20.6µM*.
`COc1ccc(C(=O)/C=C/C(=O)N(Cc2ccc3c(c2)OCO3)C(C(=O)NC2CCCCC2)c2ccncc2)c(O)c1` (stereo unspecified) gave DT40 TDP1 CPT inconclusive, HT1080 IDH1KD tx inconclusive, HT1080NT lethal -10.0%, IL1B secr inh inconclusive and TDP1 cell noCPT 23.1µM*.
`COc1ccc(Cn2nnnc2C(c2cc3ccc(OC)cc3[nH]c2=O)N2CCCCCC2)cc1` (stereo unspecified) gave DT40 TDP1 CPT 16.4µM*, HT1080 IDH1KD tx -14.9%, HT1080NT lethal -25.8%, IL1B secr inh -13.1 and TDP1 cell noCPT 23.1µM*.
